The values below come from PubChem BioAssay (Tox21).

Test [1] can be described thus: Nuclear factor erythroid 2-related factor 2/antioxidant responsive element (Nrf2/ARE) small molecule agonists: qHTS cell viability counter screen in human keratinocytes (AID 1919968; active = well fitted curve in the direction sought with a large enough effect in the repeat runs; an effect the other way counts as inactive or inconclusive; note: nearly all actives have a fitted effect of over 55% in size; note: potency is the fitted concentration of half-maximal effect). The method in brief: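 Seed 1,500 KeratinoSens cells per well, then incubate 5 h at 37 C/5% CO2. Add compounds in DMSO and incubate 23 h. Add CellTiter-Fluor, wait 1 h and read fluorescence.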

A short description of test [2]: Nuclear factor erythroid 2-related factor 2/antioxidant responsive element (Nrf2/ARE) small molecule agonists: luciferase reporter gene qHTS assay in human keratinocytes (AID 1919969). Note: nearly all actives have a fitted effect of over 35% in size. Note: potency is the fitted concentration of half-maximal effect.
Test [3] in a line: p53 small molecule agonists, cell-based qHTS assay with human liver microsomes: qHTS cell viability counter screen (AID 1963579). Note: nearly all actives have a fitted effect of over 45% in size. Note: potency is the fitted concentration of half-maximal effect. The method in brief:
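Cytotoxicity counter screen: p53RE-bla, 4,000 cells/well; 5 h settle, 37 C/5% CO2; cpd + HLM 0.5 mg/mL + NADPH 0.5 mg/mL (final); 16 h, 37 C; CellTiter-Glo, 30 min RT, luminescence.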

The nature of test [4]: p53 small molecule agonists, cell-based qHTS assay with rat liver microsomes: qHTS cell viability counter screen (AID 1963580). Note: nearly all actives have a fitted effect of over 45% in size. Note: potency is the fitted concentration of half-maximal effect. The method in brief:
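HCT-116 p53RE-bla, 4,000 cells/well, 5 h pre-incubation; cpd + rat liver microsomes 0.5 mg/mL + NADPH 0.5 mg/mL (final); 16 h, 37 C; CellTiter-Glo, 30 min RT; luminescence.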

Test [5] in a line: p53 small molecule agonists, cell-based qHTS assay: qHTS cell viability counter screen (AID 1963581). Note: nearly all actives have a fitted effect of over 45% in size. Note: potency is the fitted concentration of half-maximal effect. The method in brief: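 Cells: HCT-116 with p53 response element-driven beta-lactamase. Treatment: 16 h, 37 C, compounds in DMSO. Read: CellTiter-Glo luminescence after 30 min RT.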
In test [6] the target is Beta-2 adrenergic receptor (Homo sapiens) (UniProt P07550). Nature of the test: Adrenergic beta2 receptor (ADRB2) small molecule antagonists, cell-based qHTS assay (AID 1963592). Note: nearly all actives have a fitted effect of over 50% in size. Note: potency is the fitted concentration of half-maximal effect. The method in brief: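 Cells (CHO, stable ADRB2 overexpression) incubated 18-20hr at 37C; compounds added from DMSO; agonist mix (1nM isoproterenol, 100uM IBMX, 25uM Ro-20-1724) added; 0.5hr RT; d2-cAMP and anti-cAMP-cryptate added; 1hr RT; 665/615 nm read.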
Chain of Beta-2 adrenergic receptor (Homo sapiens) (P07550 whole entry, looked up): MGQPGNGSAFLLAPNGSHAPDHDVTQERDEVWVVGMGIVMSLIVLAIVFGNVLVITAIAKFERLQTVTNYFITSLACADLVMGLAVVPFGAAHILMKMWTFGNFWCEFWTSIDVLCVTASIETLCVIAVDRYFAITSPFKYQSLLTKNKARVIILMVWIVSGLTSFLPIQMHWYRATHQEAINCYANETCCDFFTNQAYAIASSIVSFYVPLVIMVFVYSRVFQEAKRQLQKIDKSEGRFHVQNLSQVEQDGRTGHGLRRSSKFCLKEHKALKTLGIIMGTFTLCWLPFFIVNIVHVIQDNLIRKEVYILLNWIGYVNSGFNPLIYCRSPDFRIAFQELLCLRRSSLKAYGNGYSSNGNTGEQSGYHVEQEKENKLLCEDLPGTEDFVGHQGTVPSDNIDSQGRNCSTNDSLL

For test [7] the target is unchanged. Put plainly: Adrenergic beta2 receptor (ADRB2) small molecule agonists, cell-based qHTS assay (AID 1963593).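 Note: CHO cells stably overexpressing human ADRB2.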 The method in brief:
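CHO cells stably over-expressing ADRB2 were plated overnight at 37C, then dosed with compounds plus a stimulation mix containing 100uM IBMX and 25uM Ro-20-1724 for 0.5hr at room temperature. cAMP was measured by HTRF competition, 1hr.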

For test [8], the target named is D(2) dopamine receptor (Homo sapiens) (UniProt P14416). Nature of the test: Dopamine D2 receptor (DRD2) small molecule agonists, cell-based qHTS assay (AID 1963594). Note: nearly all actives have a fitted effect of over 35% in size. In outline:
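cAMP accumulation in DRD2-HEK293 cells measured by HTRF after 1 h detection; compounds added 10 min before NKH477 (200nM […]) forskolin-analogue stimulation, 30 min at room temperature, with Ro20-1724 present at 0.1 mM final.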

Test [9] can be described thus: G protein-coupled receptor (GPCR) small molecule agonists, calcium flux assay: HEK293 wild type cell line counter screen (AID 1920065). In outline: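 Counter-screen of the Tox21 10K library for non-specific calcium release: dye-loaded cells received compounds in DMSO and were monitored by kinetic fluorescence (480/540 nm, 3 min). Fifteen concentrations, run in triplicate.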

The nature of test [10]: p53 small molecule agonists, cell-based qHTS assay with human liver microsomes (AID 1963577). The method in brief:
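Fluorescence of the beta-lactamase reporter in p53RE-bla cells, detected with LiveBLAzer substrate (2 h, room temperature, dark), served as the read-out after 16 h compound exposure at 37 C with human liver microsomes and NADPH, each 0.5 mg/mL final.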

Test [11] is described as follows: p53 small molecule agonists, cell-based qHTS assay with rat liver microsomes (AID 1963578). The method in brief: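 Cells carrying a p53 response element–beta-lactamase reporter were plated and rested 5 h, then dosed with compound in DMSO plus rat liver microsomes and NADPH, each at 0.5 mg/mL final. After 16 h at 37 C, LiveBLAzer substrate was added for 2 h.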
A short description of test [12]: p53 small molecule agonists, cell-based qHTS assay (AID 1963582; active = well fitted activation curve with a large enough effect in the signal ratio in the repeat runs, not every such curve was filed as active; the % refers to the signal ratio). In outline: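 Quantitative HTS in p53RE-bla cells: after a 5 h settling period, compounds delivered in DMSO were left on cells for 16 h at 37 C, and reporter induction was measured as fluorescence following 2 h substrate loading.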
Test [13] deals with 5-hydroxytryptamine receptor 2A (Homo sapiens) (UniProt P28223). Put plainly: 5-hydroxytryptamine receptor 2A (HTR2A) small molecule antagonists, cell-based qHTS assay (AID 1963586). Note: nearly all actives have a fitted effect of over 45% in size. The method in brief: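 Antagonist-mode intracellular calcium assay: DOI (4 nM) added after 5 min compound pre-incubation at room temperature to dye-loaded HTR2A-CHO cells. Fluorescence followed for 3 min, sampled every second.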
Chain of 5-hydroxytryptamine receptor 2A (Homo sapiens) (P28223 whole entry, looked up): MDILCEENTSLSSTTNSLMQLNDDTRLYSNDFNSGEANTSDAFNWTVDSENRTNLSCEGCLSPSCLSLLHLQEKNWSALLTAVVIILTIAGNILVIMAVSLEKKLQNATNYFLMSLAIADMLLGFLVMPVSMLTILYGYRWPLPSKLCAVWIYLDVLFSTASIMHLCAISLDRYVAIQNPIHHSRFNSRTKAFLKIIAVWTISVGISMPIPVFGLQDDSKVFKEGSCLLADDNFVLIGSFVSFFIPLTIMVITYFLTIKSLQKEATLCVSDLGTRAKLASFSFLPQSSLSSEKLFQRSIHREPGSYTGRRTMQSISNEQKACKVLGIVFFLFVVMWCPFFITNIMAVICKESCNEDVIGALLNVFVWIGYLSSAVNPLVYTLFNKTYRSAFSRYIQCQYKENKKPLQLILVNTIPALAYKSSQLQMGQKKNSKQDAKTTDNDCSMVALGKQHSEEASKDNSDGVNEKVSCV

The target is the same in test [14]. Put plainly: 5-hydroxytryptamine receptor 2A (HTR2A) small molecule agonists, cell-based qHTS assay (AID 1963587). Note: nearly all actives have a fitted effect of over 30% in size. In outline: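 Kinetic calcium-flux fluorescence (2 min, 1 sec intervals) after compound addition in agonist mode. HTR2A-CHO cells were cultured 18 h, then dye-loaded 1 h at 37 C.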
In test [15] the target is Muscarinic acetylcholine receptor M1 (Homo sapiens) (UniProt P11229). Put plainly: Cholinergic receptor muscarinic 1 (CHRM1) small molecule antagonists, cell-based qHTS assay (AID 1963588). Note: nearly all actives have a fitted effect of over 40% in size. The method in brief:
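CHRM1-CHO calcium-flux assay, antagonist mode. Cells were seeded 18 h, dye-loaded 1 h at 37 C and given compound for 5 min at RT, then acetylcholine was added at 50nM. FDSS fluorescence was read 3 min; 15 concentrations, three runs.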

Test [16] shares this target. Nature of the test: Cholinergic receptor muscarinic 1 (CHRM1) small molecule agonists, cell-based qHTS assay (AID 1963589). Note: nearly all actives have a fitted effect of over 35% in size. The method in brief:
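Agonist-mode qHTS in CHO cells stably carrying human muscarinic M1. Intracellular calcium is tracked by fluorescence every second after compound transfer; each compound runs at 15 concentrations in three independent runs.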

The nature of test [17]: cAMP Responsive Elements (CRE) small molecule agonists, cell-based qHTS assay (AID 1963590). Note: potency is the fitted concentration of half-maximal effect. In outline: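 Agonist mode qHTS in CRE-bla HEK 293T cells: compounds dosed from DMSO for 3 h at 37 C/5% CO2, followed by LiveBLAzer B/G FRET substrate for 2 h at room temperature.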
Test [18] in a line: cAMP Responsive Elements (CRE) small molecule antagonists, cell-based qHTS assay (AID 1963591; active = well fitted inhibition curve with a large enough effect in the signal ratio in the repeat runs, not every such curve was filed as active; the % refers to the signal ratio). The method in brief: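 Antagonist mode: test compounds are co-incubated with the adenylyl cyclase activator NKH477 (0.25 uM final) on CRE-bla HEK293T cells for 3 h at 37 °C, followed by LiveBLAzer substrate loading.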
The target of test [19] is D(2) dopamine receptor (Homo sapiens) (UniProt P14416). Put plainly: Dopamine D2 receptor (DRD2) small molecule antagonists, cell-based qHTS assay (AID 1963595; active = well fitted inhibition curve with a large enough effect in the signal ratio in the repeat runs, with a control signal flat; the % refers to the signal ratio). In outline: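 Stable D2 receptor HEK293 line, 24 h after seeding. Compound preincubated 10 min, then quinpirole (12 nM) with forskolin analogue NKH477 (200 nM), 30 min, room temperature. Detection by time-resolved FRET of cAMP.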
Chain of D(2) dopamine receptor (Homo sapiens) (P14416 whole entry, looked up): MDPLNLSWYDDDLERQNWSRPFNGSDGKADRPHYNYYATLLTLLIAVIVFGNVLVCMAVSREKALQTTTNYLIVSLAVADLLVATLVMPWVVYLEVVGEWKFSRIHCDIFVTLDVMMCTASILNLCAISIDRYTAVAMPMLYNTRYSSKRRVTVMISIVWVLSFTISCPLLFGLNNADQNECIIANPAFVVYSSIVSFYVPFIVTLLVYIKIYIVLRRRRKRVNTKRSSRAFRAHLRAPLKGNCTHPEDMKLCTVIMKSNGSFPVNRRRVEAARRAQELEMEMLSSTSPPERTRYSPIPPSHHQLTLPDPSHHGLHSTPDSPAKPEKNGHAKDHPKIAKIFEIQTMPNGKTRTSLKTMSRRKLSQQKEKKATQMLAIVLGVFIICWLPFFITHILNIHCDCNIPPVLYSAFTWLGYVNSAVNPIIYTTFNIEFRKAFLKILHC

For test [20], the target named is KiSS-1 receptor (Homo sapiens) (UniProt Q969F8). Nature of the test: Human kisspeptin (KISS1R) small molecule agonists, calcium flux assay in KISS1R-HEK293 cells (AID 1920064; active = well fitted curve in the direction sought with a large enough effect in the repeat runs; an effect the other way counts as inactive or inconclusive). In outline:
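Cells plated and incubated 18 h; dye added, 1 h at 37 C; compounds in DMSO pinned in; signal read at 480/540 nm every second for 3 min. Each compound tested at 15 concentrations in triplicate.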

Several values for one entry are separate records, joined by “and”; a condition that tells them apart may be missing. Identical values can stand only once. Inconclusive results are not listed. A structure can be active in one record and inactive in another. Activity calls are given as the source filed them. Unless noted, calls come from the whole dose curve.

Chain of KiSS-1 receptor (Homo sapiens) (Q969F8 whole entry, looked up): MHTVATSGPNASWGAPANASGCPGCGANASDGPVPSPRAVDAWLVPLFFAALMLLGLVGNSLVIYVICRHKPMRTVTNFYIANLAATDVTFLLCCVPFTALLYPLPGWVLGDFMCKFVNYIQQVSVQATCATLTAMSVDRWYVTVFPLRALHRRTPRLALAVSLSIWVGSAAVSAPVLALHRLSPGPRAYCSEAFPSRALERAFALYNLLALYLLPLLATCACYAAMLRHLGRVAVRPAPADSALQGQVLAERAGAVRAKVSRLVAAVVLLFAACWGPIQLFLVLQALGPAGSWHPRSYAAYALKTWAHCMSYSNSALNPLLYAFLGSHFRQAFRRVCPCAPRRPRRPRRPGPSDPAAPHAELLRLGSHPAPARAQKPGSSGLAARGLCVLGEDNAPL
Chain of Muscarinic acetylcholine receptor M1 (Homo sapiens) (P11229 whole entry, looked up): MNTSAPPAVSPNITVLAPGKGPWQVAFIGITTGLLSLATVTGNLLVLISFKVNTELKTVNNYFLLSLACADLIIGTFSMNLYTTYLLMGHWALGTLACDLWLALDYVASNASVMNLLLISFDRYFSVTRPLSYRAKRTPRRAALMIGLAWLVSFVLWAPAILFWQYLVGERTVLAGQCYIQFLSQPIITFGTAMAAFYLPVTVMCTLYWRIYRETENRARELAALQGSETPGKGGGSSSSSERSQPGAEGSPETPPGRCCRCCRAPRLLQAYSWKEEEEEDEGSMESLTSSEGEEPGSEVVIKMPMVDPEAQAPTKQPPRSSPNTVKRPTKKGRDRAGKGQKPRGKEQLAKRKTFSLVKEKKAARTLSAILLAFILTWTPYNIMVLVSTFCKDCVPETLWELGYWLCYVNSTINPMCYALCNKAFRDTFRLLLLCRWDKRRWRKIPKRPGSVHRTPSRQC

For `C[C@@H]1O[C@@H](O[C@H]2C[C@@H](O)[C@]3(CO)[C@H]4[C@H](O)C[C@]5(C)[C@@H](C6=CC(=O)OC6)CC[C@]5(O)[C@@H]4CC[C@]3(O)C2)[C@H](O)[C@H](O)[C@H]1O`, the Potency is 730 nM (active) and 1.06 µM (active) in [1]; 163 nM (active) and 211 nM (active) in [2]; 68.8 nM (active) and inactive in test [3]; 112 nM (active) in test [4]; 126 nM (active) in test [5]. The Potency entry in [6], in test [7] and in [8] was “inactive” throughout.
Turning to `Cn1cc(-c2ccccc2)c(=O)c(-c2cccc(C(F)(F)F)c2)c1`, the Potency entry in test [1], in [2], in [9], in test [10], in test [11] and in test [3] was “inactive” each time. Besides, the Potency result in test [5], in test [12], in test [13], in test [14], in [15] and in test [16] was “inactive” each time. The Potency entry in test [17], in [18], in test [8] and in [19] was “inactive” throughout. In addition, the Potency in [6] is 29.9 µM (active) and inactive.
Take `c1ccc(OP(Oc2ccccc2)Oc2ccccc2)cc1`: the Potency entry in test [1], in test [2], in [20], in [9], in test [10] and in test [11] was “inactive” throughout. The Potency entry in [3], in test [4], in [5], in [12], in [13] and in test [14] was “inactive” in each case. Further, the Potency result in [15], in test [16], in [17], in [18], in test [6] and in [7] was “inactive” each time. In addition, the Potency entry in [8] and in test [19] was “inactive” in each case.
As for `c1cc2c3c(cccc3c1)CC2`, the Potency entry in test [1], in [2], in test [10], in [11], in [3] and in test [4] was “inactive” throughout. The Potency entry in [5], in test [12], in [14], in test [15], in test [16] and in test [17] was “inactive” throughout. Further, the Potency entry in test [18], in [6] and in test [8] was “inactive” throughout.
As for `COC(=O)[C@@H](N)CCCN/C(N)=N/[N+](=O)[O-]`, the Potency entry in [1], in test [2], in test [20], in test [9], in test [10] and in test [11] was “inactive” in each case. The Potency result in test [3], in test [4], in [5], in test [12], in [13] and in test [14] was “inactive” each time. Further, the Potency entry in test [15], in test [16], in test [17], in test [18] and in test [6] was “inactive” throughout.
For `N#CCCCCC#N`, the Potency result in [1], in test [2], in test [20], in test [9], in test [10] and in test [11] was “inactive” each time. In addition, the Potency entry in [3], in test [4], in test [5], in test [12], in [13] and in test [14] was “inactive” throughout. The Potency result in test [15], in test [16], in [17], in test [18], in [6] and in test [7] was “inactive” throughout. The Potency entry in test [8] and in [19] was “inactive” in each case.
Consider `CC1OC(C)OC(C)O1` (stereo not drawn), for which the Potency entry in test [1], in test [2], in test [9], in test [10], in test [11] and in [3] was “inactive” in each case. In addition, the Potency result in test [5], in test [12], in [13], in [14], in test [16] and in [17] was “inactive” throughout. The Potency result in [7] and in [19] was “inactive” throughout.
Regarding `COc1ccc2c3c1O[C@H]1[C@H](O)CC[C@H]4[C@@H](C2)N(C)CC[C@@]341`, the Potency result in [1], in [2], in test [9], in test [10], in test [3] and in test [5] was “inactive” in each case. In addition, the Potency entry in test [12], in test [13], in test [14], in [15], in [16] and in [17] was “inactive” each time. Also, the Potency entry in [18], in test [6], in test [7], in test [8] and in test [19] was “inactive” throughout.
As for `CCCN(CCOc1c(Cl)cc(Cl)cc1Cl)C(=O)n1ccnc1`, the Potency result in test [1], in [2], in [9], in test [3], in test [4] and in test [5] was “inactive” in each case. Moreover, the Potency result in test [12], in test [13], in [15], in test [16], in [18] and in test [6] was “inactive” throughout. Moreover, the Potency entry in [8] and in [19] was “inactive” throughout. Further, in test [17], the Potency is 27.9 µM (active) and 48.6 µM (active).
